A number with no mark means an inactive call. Calls of active or inactive are those of the source. How the calls were made is not given here.

What is called AC50 is the concentration giving half of the maximal activity seen.

The nature of this experiment: C difficile toxins, biochemical counterscreen, UDPG substrate absence, confirmatory dose response (AID 720650). Particulars: series mostly up to 19.5 µM; activity change, negative = inhibition: at the top concentration. Background: A counterscreen serves to expose hits that act by an unwanted route or on another target.
For `Cc1ccc(S(=O)(=O)N2CC(CBr)=CCC2c2ccccc2)cc1` (stereo not drawn), the AC50 is 13.9 µM (active).
Regarding `NC(=O)CC(NC(=O)c1ccccc1)c1ccc(NCCc2ccc(F)cc2)c([N+](=O)[O-])c1` (stereo not drawn), the “activity change, negative = inhibition” value was -15.4%.
As to `c1ccc(OCCSc2nnc3sc4ccccc4n23)cc1`, the concentration at half-maximal activity (AC50) is 20.6 µM (active).
In the case of `CCOC(=O)c1ccc(-n2c(CCC(=O)O)ccc2-c2ccc(F)cc2)cc1`, the “activity change, negative = inhibition” value is 10.7%.
Turning to `CNC(=O)C1CCN(S(=O)(=O)c2c(C)noc2/C=C/c2cccc(OC)c2)CC1`, the “activity change, negative = inhibition” value was -5.22%.
`COc1ccccc1CNC(=O)CN(c1ccc(C)cc1)S(=O)(=O)c1c(C)n[nH]c1C`: the “activity change, negative = inhibition” value was 2.29%.
Still for that read-out and setting: the figure for `COc1ccc(/C=C2/C(=O)C(C)(C(C)C)CCC2C)cc1` (stereo not drawn) is 8.31%.
In the case of `Oc1ccccc1-c1cnc2cccnn12`, the AC50 was above 39 µM.
Turning to `Cc1ccc(C(=O)Nc2ccc(O)cc2C(=O)O)cc1C`, the AC50 is above 39 µM.
In the case of `O=C(NC(=S)NNS(=O)(=O)c1ccccc1)c1cccnc1`, the “activity change, negative = inhibition” value is -9.81%.
In the case of `CC1(C)O[C@@H]2[C@H](O1)[C@@H](COS(=O)(=O)O)O[C@H]2n1c(=S)[nH]c2c(=O)[nH]c(N)nc21`, the “activity change, negative = inhibition” value is -22.6%.
In the case of `CC[n+]1ccc(/C=C/c2ccc(N(C)C)cc2)c2ccccc21`, the concentration at half-maximal activity (AC50) is 11.7 µM (active).
With `C/C(=N\NC(=O)c1ccccc1O)c1cccc(NC(=O)c2ccccc2)c1`, the “activity change, negative = inhibition” value is -12.3%.
Take `C[C@H](CO)N1C[C@H](C)[C@@H](CN(C)C(=O)Nc2ccc(C(F)(F)F)cc2)Oc2c(NS(=O)(=O)c3cn(C)cn3)cccc2C1=O`: the AC50 was above 39 µM.
Consider `Nc1ncc(S(=O)(=O)c2ccc([N+](=O)[O-])cc2)s1`, for which the “activity change, negative = inhibition” value is -5.28%.
For the compound `O=C(O)C1C(=O)NCC1c1ccccc1` (stereo not drawn), the “activity change, negative = inhibition” value is -10.6%.
`CN(C)CCCNC(=O)C[C@H]1CC[C@@H]2[C@@H](COc3ccc(NC(=O)c4ccc5c(c4)OCO5)cc3C(=O)N2C)O1`: the “activity change, negative = inhibition” value is -0.21%.
In the case of `O=C(CCC(=O)N1CCSc2ccccc21)Nc1cccc(F)c1`, the “activity change, negative = inhibition” value was -8.2%.
For the compound `Cc1cc(C)nc(SCC(=O)c2ccc(O)c(O)c2)n1`, the “activity change, negative = inhibition” value is 4.35%.
Turning to `c1ccc2[nH]c(-c3ccc4c(c3)OCO4)nc2c1`, the “activity change, negative = inhibition” value was -21.3%.
With `Cc1nc(S(=O)(=O)N(C)Cc2ccccc2)c(C#N)c(C)c1Cl`, the “activity change, negative = inhibition” value was -9.25%.
Same read-out and setting: the figure for `COc1ccc(CNC(=O)C2CCN(S(=O)(=O)c3c(C)noc3/C=C/N(C)C)CC2)cc1` is -8.74%.
Consider `Cc1cc(-c2ccc(NS(=O)(=O)c3ccccc3)c(C)c2)ccc1NS(=O)(=O)c1ccccc1`, for which the “activity change, negative = inhibition” value is -6.17%.
For the compound `c1ccc(SCc2nc3ccccc3s2)nc1`, the “activity change, negative = inhibition” value is -1.41%.
As to `CC1C(=O)NN=C1c1ccc([N+](=O)[O-])cc1` (stereo not drawn), the “activity change, negative = inhibition” value was 2.17%.
Take `O=C(CCn1c(=O)oc2cc(Cl)ccc21)Nc1ccc(O)cc1`: the AC50 is 4.49 µM (active).
The same measure, in the same setting: then `Oc1ccc(CCNc2ncnc3ccc(Cl)cc23)cc1`, with 19.5 µM (active).
For the compound `Cc1ccc2ccc[n+](Cc3ccccc3)c2c1`, the “activity change, negative = inhibition” value was -7.71%.
Consider `Oc1ccc(-c2nc3cnccn3c2Nc2ccc3c(c2)OCCO3)cc1`, for which the “activity change, negative = inhibition” value is -2.26%.
Turning to `COc1ccc(C(=O)Nc2ccc3c(c2)C(=O)N(C)[C@@H]2CC[C@H](CC(=O)NCC4CC4)O[C@H]2CO3)cc1`, the “activity change, negative = inhibition” value is -17.7%.
Turning to `Cc1nc2[nH]c(=S)[nH]c2c(=O)[nH]1`, the AC50 is above 39 µM.
`COc1cc(C=NNC(=O)c2ccccc2-n2cccc2)ccc1O`: the “activity change, negative = inhibition” value was 2.55%.
For `CC(=O)N1CC[C@@H]2[C@@H](CO)N(C)c3ccc(-c4ccccc4)cc3[C@@H]21`, the concentration at half-maximal activity (AC50) is 7.4 µM (active).
Take `CCC(=O)Nc1ccc2c(c1)OC[C@@H](C)N(C(=O)NC(C)C)C[C@H](C)[C@H](OC)CN(C)C2=O`: the “activity change, negative = inhibition” value was 7.18%.
As for `CC(C)CN1CCN(CC#Cc2ccccc2)CC1CCO` (stereo not drawn), the “activity change, negative = inhibition” value is -8.09%.
`COc1cc(/C=N/NC(=O)C2COc3ccccc3O2)ccc1O` (stereo not drawn): the “activity change, negative = inhibition” value is -0.527%.
For the compound `Cc1nc2ccccn2c1-c1ccnn1S(=O)(=O)c1ccc(F)cc1`, the “activity change, negative = inhibition” value is -14.9%.
Regarding `CC(=O)C(Sc1nccc(-c2cccs2)n1)C(C)=O`, the AC50 is 9.69 µM (active).
